# The entries come from a sample that favours hits as a whole.
# ST2 IL33 inh: IL1RL1 inhibition. AlphaLISA ST2-Fc/biotin-IL-33 interaction, 1 h. actives 2.3% (n = 78,000). AID 1259354. Q01638. inhibition, % for hits at 17 µM; in the data active = inhibition above about 30%
# Target sequence (Q01638 whole entry, looked up): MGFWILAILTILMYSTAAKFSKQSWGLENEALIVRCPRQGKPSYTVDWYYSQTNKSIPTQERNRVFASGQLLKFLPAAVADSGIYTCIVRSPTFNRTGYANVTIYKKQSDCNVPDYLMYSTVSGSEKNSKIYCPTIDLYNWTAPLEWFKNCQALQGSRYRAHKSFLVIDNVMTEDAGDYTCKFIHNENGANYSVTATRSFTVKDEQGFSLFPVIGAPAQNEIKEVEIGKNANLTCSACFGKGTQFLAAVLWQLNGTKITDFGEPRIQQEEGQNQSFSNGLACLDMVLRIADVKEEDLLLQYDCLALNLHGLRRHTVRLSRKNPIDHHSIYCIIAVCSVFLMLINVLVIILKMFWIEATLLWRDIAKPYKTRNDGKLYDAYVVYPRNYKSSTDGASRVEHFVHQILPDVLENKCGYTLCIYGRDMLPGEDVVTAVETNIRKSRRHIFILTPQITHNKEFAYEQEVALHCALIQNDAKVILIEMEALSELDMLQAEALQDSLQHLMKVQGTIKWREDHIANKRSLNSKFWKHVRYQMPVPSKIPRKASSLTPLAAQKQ
# An asterisk follows results filed as active; i = inactive; ! = a repeat was not active.
SMILES,ST2 IL33 inh
CCOC(=O)c1[nH]c2ccccc2c1NC(=O)c1cc2ccccc2oc1=O,i
CCOc1ccccc1Nc1cc(C)nc2ccc(OC)cc12,i
COc1ccc(CNC(=O)CCC2CCCN(C(=O)c3ccsc3)C2)c(OC)c1 (configuration not stated),i
O[C@@H]1C[C@@H](c2nc(-c3ccncc3)no2)N(Cc2ccc(-c3ccccn3)cc2)C1,33.0%*
CCOC(=O)C(C)Sc1nc2c(c(=O)n1-c1ccc(Cl)cc1)SCC2 (configuration not stated),i
Cc1ccc(Nc2cc(C)nc(Nc3ccc(NC(=O)c4ccccc4C)cc3)n2)cc1,i
Cc1ccc(/C=C(/C#N)c2nc(-c3ccc(Cl)c(Cl)c3)cs2)o1,i
COC(=O)C1C(=O)C2=C(CC1C)NC(C)=C(C(=O)OC1CCCCCC1)C2c1ccc(C)s1 (configuration not stated),i
COc1ccc(NC(=O)N[C@H]2C[C@H]3C(=O)N[C@H](Cc4ccccc4)C(=O)N3C2)cc1,i
COc1nc2ccccc2cc1-c1nc(C)ncc1C,i
O=C(CCS(=O)(=O)c1cccc2nonc12)NCCc1ccc(Cl)cc1,i
Cc1ccc(N2CN=C3SCC(=O)N3C2)cc1Cl,i
COc1ccc(OC)c(-c2cc(C(=O)N3CCCCC3C)no2)c1 (configuration not stated),i
Cn1c(=O)[nH]c(=O)c2c1nc(SCC(=O)O)n2Cc1ccccc1Cl,i
CNc1ncc(CN(C)C(=O)c2cnn3ccn(C)c23)cn1,i
Cc1cc(C)n(-c2ccc3cccc(O)c3n2)n1,i
CN(CC1COCCO1)C(=O)c1cn(Cc2cccc(C(F)(F)F)c2)nn1 (configuration not stated),i
CCCn1cnc2cc(NCc3ccncc3)ccc21,i
O=C1NC(=O)/C(=C/c2ccc(-c3cccc(Cl)c3Cl)o2)N1,i
O=C(Nc1ccc(F)c(Cl)c1)c1cc(-c2ccc3c(c2)OCO3)on1,i
Cc1nn(Cc2ccccc2)c(C)c1NC(=O)c1cc(-c2ccc(F)cc2)on1,i
CCC(CC)C(=O)Nc1ccc(Nc2nc(C)cc(Nc3ccc(OC)cc3)n2)cc1,39.0%*
O=C(CCS(=O)(=O)c1cccs1)N1CCCCCC1,i
CCOC(=O)c1cccnc1-c1cc(OC)ccc1F,i
O=C(Nc1ccc(-c2nc3ncccc3o2)cc1)c1cccnc1,i
SMILES,ST2 IL33 inh
Cc1ccc(N2C(=O)c3cccnc3C2=O)c(C)c1,i
COc1ccc(-c2nnc(/C=C/c3ccccc3)o2)cc1,i
CCCC(=O)Nc1ccc(Nc2nc(C)cc(Nc3ccccc3)n2)cc1,31.0%*
O=C(Nc1ccccc1O)c1cc2ccccc2oc1=O,34.0%*
Cn1cnnc1Sc1ccc(CN2CCc3[nH]c4ccc(F)cc4c3C2)o1,i
CC(O)c1ccc2c(c1)C1c3ccccc3C2c2ccccc21 (configuration not stated),i
COc1ccc(/C=C2/C(=O)c3ccc(C(=O)O)cc3C2=O)cc1OC,i
O=[N+]([O-])c1ccc(CN2C[C@H](O)C[C@H]2c2nc(-c3ccc(C(F)(F)F)cc3)no2)cc1,i
N#Cc1c(N)sc2c1CCCC2,31.0%*
N#C/C(=C\Nc1ccc(S(N)(=O)=O)cc1)c1nc(-c2ccc(Cl)cc2)cs1,i
O=C(O)CCC(=O)Nc1ccc(Cl)cn1,i
c1cnc(CCNc2ccc(-c3nc(C4CC4)no3)cn2)cn1,i
CC1=N/C(=C\c2ccc(OC(F)F)cc2)C(=O)O1,i
COc1cccc(NC(=O)C(=O)NCc2ccc(C)cc2)c1,i
COc1ccc(OC)c(-c2cc(C(=O)Nc3sc4c(c3C(N)=O)CCC(C)C4)no2)c1 (configuration not stated),i
COc1cc(Br)c(/C=C2/C(=O)N(c3ccc(Cl)c(Cl)c3)N=C2C)cc1OC,i
COc1ccccc1NC1=CC(=NS(=O)(=O)c2ccc(C)cc2C)c2ccccc2C1=O,95.0%*
COc1ccc(NC(=O)c2cc3c(=O)n4cccc(C)c4nc3n2C)c(OC)c1,i
CNC(=O)[C@@H]1C[C@H](N)CN1C(=O)c1cc(-c2ccccc2)nc2ccccc12,i
NC(=O)c1c(NC(=O)COc2ccc(Cl)cc2Br)sc2c1CCCC2,i
CN(C)c1ccc(-c2cc(C(N)=O)on2)cc1,i
NC(=O)C1(N2CCCCC2)CCN(S(=O)(=O)NCc2ccccc2)CC1,i
COC(=O)c1ccc(CSc2nc3c(c(=O)n2-c2ccc(C)cc2)SCC3)o1,i
COc1ccc(C2=NN(CN3C(=O)C(=O)c4ccccc43)C(c3ccccc3)C2)cc1 (configuration not stated),36.0%*
Cc1cc(Nc2ccccc2)nc(Nc2ccc(NC(=O)c3cccc(Br)c3)cc2)n1,i
SMILES,ST2 IL33 inh
CCn1nc(-c2ccccn2)nc2c(=O)n(C)c(=O)nc1-2,i
Cc1ccc(CNC(=O)C2(S(=O)(=O)c3ccc(Cl)cc3)CC2)cc1,i
Cc1ccc(-c2csc(/C(C#N)=C/c3cccs3)n2)cc1,64.0%*
COCc1cc(C)nc(N2CCCCC2)c1C#N,i
COc1ccc(C2=NN(CN3C(=O)C(=O)c4ccccc43)C(c3cccc([N+](=O)[O-])c3)C2)cc1 (configuration not stated),39.0%*
O=C(O)CCN(CCC(=O)O)c1nnc(-c2ccccc2)o1,i
CCOC(=O)c1cnc2c(C)c(Cl)ccc2c1Nc1ccc(C(=O)OC)cc1,i
COc1cccc(C(=O)Nc2ccc(C)c(OCc3cc(=O)n4cccc(C)c4n3)c2)c1,31.0%*
O=C(NC1CCCC1)c1ccc(Cl)cc1Cl,i
COc1ccc(CN2C[C@H](O)C[C@H]2c2nc(-c3ccncc3)no2)cc1,i
O=S(=O)(c1cccnc1)N1CCN(c2ccccn2)CC1,i
C=CCOc1ccc(/C=C2/C(=O)N(c3ccc(Cl)c(Cl)c3)N=C2C)cc1OC,i
Cc1ccccc1NS(=O)(=O)c1ccc(NS(=O)(=O)c2ccc(F)cc2)cc1,i
COCCN1CCC(C(=O)NC23C[C@H]4C[C@@H](C2)CC(n2cncn2)(C4)C3)C1 (some centres not stated),i
CO/N=C\c1c(Sc2ccc(C)cc2)nc2ccccn2c1=O,i
CCN(CC)C1=Nc2cc(C(=O)O)ccc2Sc2ccccc21,i
COc1cccc(C=Nc2ccc(S(=O)(=O)Nc3cc(C)on3)cc2)c1O,i
Cc1cc(C)c(-n2cccn2)c(CN2CCN(C)C3(CCN(C)CC3)C2)c1,i
O=C(CC[C@@H]1CNC(=O)[C@@H]2C[C@H](NC(=S)Nc3ccc(Cl)cc3)CN12)NC1CC1,i
COc1ccc(S(=O)(=O)Nc2cc(C)ccc2C)cc1,i
Cc1ccccc1OCC(=O)Nc1ncc(Cc2ccc(F)cc2)s1,i
CCOc1cc(C2C3=C(Nc4c2c(=O)n(C)c(=O)n4C)c2ccccc2C3=O)ccc1O (configuration not stated),i
O=C1C=C(Nc2ccc(Cl)cc2)C(=O)N1c1ccccc1,i
CN(CCc1ccccn1)[C@H]1[C@@H]2OC[C@@H](O2)[C@@H](NC(=O)Nc2ccccc2)[C@@H]1O,i
O=C(C(=O)N1CCOC(CCCc2ccccc2)C1)c1ccco1 (configuration not stated),i
Cc1ccc(NC(=O)c2cnccn2)c(Br)c1,39.0%*
O[C@@H]1C[C@@H](c2nc(-c3ccc(F)cc3)no2)N(Cc2ccc(OC(F)(F)F)cc2)C1,53.0%*
Cc1sc2nc3c(C(=O)N4CCN(Cc5ccccc5)CC4)cccn3c(=O)c2c1C,i
COc1ccc(-c2cc(C(=O)Nc3cc(Br)ccc3O)no2)cc1,35.0%*
O=C(NCc1cccs1)c1cc(-c2ccc(Cl)s2)nc2ccccc12,30.0%*!

# Bioassay records as filed in PubChem.
